Here are results for 37 molecules from PubChem BioAssay (NCI).

This is part of a sample that, as a whole, favours compounds with a hit. Of some 83,000 tested, about 20% had one in any assay.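 Values shown are percent growth following 48 h exposure of cells in 96-well plates to a single concentration of compound; below 10 was considered active.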 Calls of active or inactive are those of the source.

For the first assay, the system named is UO-31 renal. The assay can be described thus: NCI-60 one-dose screen, 48 h (100 = growth as untreated, 0 = no growth, -100 = all killed). Particulars: 10 µM unless noted.
As for `c1cnc2ccc3ncccc3c2c1`, the growth is 76.8% (inactive).
Take `CCCCCCCCCCSc1ncnc2nc[nH]c12`: the growth was 48.5% (inactive).
The same measure, in the same setting: as for `Clc1ccc2c(Nc3ccc4oc(NCCN5CCCC5)nc4c3)ccnc2c1`, the figure is 66.2% (inactive).
Same read-out and setting: under `CCN(CC)CCCNCCCNc1cc(OC)cc2cccnc12` stands 88.1% (inactive).
As for `CCCCCCCCCCCCNc1ncnc2[nH]ncc12`, the growth is 77.7% (inactive).
Still for that read-out and setting: under `CCCCCCCC/C=C/CCCCCCCC1=NC(C)(C)CN1CCO` stands -44.8% (active).
On the same count and under the same terms, under `O=C(CN1CCCCC1)Sc1nnc2sc3ccccc3n12` stands 68.3% (inactive); under `c1cncc(CNc2ccccc2-c2nnc(Nc3ccc4c(c3)OCO4)o2)c1`, 40.7% (inactive); under `CC(=O)NC1(C(=O)O)CCCC1`, 99.9% (inactive).
Still for that read-out and setting: under `CCCCCCCCCCCCCCCCN=C(CC(=O)O)C(=O)O` stands 89.8% (inactive).
For the molecule `c1ccc(N2CCN(c3nncc4ccccc34)CC2)nc1`, the growth is 96% (inactive).
As to `O=c1[nH]c(Cl)nc2c1cnn2-c1ccccc1`, the growth was 73.2% (inactive).
In the case of `ClC1=C(Cl)C(Cl)=C(Cl)C1=C/C=C/c1ccccc1`, the growth was -50.9% (active).
Still for that read-out and setting: under `CN(CC(=O)N(Cc1ccc(C2CCCCC2)cc1)c1ccc(C(=O)O)cc1)S(=O)(=O)c1c(F)c(F)c(F)c(F)c1F` stands 81.2% (inactive); under `COc1ccc(C2CC(c3cccc(Nc4ccnc5cc(Cl)ccc45)c3)=NN2C=O)cc1` (centres undefined), 22.8% (inactive); under `CCCCCCCCCCCCCCCCCC1=NC(C)(C)CN1CCO`, -62.9% (active).
Consider `COc1ccc(CCN2CCCN3C2=Nc2ccccc2S3(=O)=O)cc1`, for which the growth was 53.4% (inactive).
Still for that read-out and setting: as for `CCOC(=O)c1cc(-c2cccnc2)nc2c(Cl)cc(Cl)cc12`, the figure is 75% (inactive); as for `CCC(C)(C)C(=O)O[C@H]1C[C@@H](C)C=C2C=C[C@H](C)[C@H](CC[C@@H]3C[C@@H](O)CC(=O)O3)[C@H]21`, 52.1% (inactive).
Same read-out and setting: as for `O=C1C(=O)c2ccc(Br)cc2-c2cc(Br)ccc21`, the figure is 48.4% (inactive); as for `CCOC(=O)c1c(C)c(C(=O)OCC)n(C)c1C`, 81.2% (inactive); as for `COc1ncc(-c2ccc3nccc(C#CCN4CCN(S(C)(=O)=O)CC4)c3c2)cc1NS(=O)(=O)c1ccc(F)cc1F`, 5.46% (active).
Still for that read-out and setting: under `COc1ccc2c3c(c(OCCCN(C)C)nc2c1)-c1ccc(Cl)cc1C3=O` stands -72.3% (active); under `CC1=CC(=O)C(C(C)=Nc2ccccc2Cl)C(=O)O1` (centres undefined), 95.8% (inactive); under `C=C(C[C@](O)(C(=O)/C=C/c1ccc(Cl)cc1)C(=O)OC)c1ccccc1`, 52.6% (inactive).
On to `Nc1ccc(C2=Nc3cccc4cccc(c34)S2)cc1`, for which the growth was 60.4% (inactive).
Still for that read-out and setting: as for `COc1cc(C2CC(c3ccc(C)cc3)=NN2C(C)=O)ccc1Oc1ccnc2cc(Cl)ccc12` (centres undefined), the figure is 61.6% (inactive); as for `CSc1ncc2ncn(C3OC(CO)C(O)C3O)c2n1` (centres undefined), 111% (inactive).
Consider `COc1ccc2nc3cc(Cl)ccc3c(Nc3cc(C(C)C)c(O)cc3C)c2c1`, for which the growth was -6.15% (active).
Same read-out and setting: as for `O=C(Nc1ccc(Cl)cc1Cl)Nc1ccc(-c2cccnc2)cc1N1CCC(CO)CC1`, the figure is 17% (inactive); as for `COc1ccc2c(c1)C(=O)c1c-2c(OCCCN(C)C)nc2cc(Br)ccc12`, -34.7% (active).
The same measure, in the same setting: as for `CC(O)c1nc2c(c(=O)n(C)c(=O)n2C)n1C` (centres undefined), the figure is 91.1% (inactive); as for `COc1cc(Oc2cc(-c3cccnc3)ccc2NC(=O)Nc2ccc(F)cc2F)cc(OC)c1OC`, 76.8% (inactive); as for `O=C(/C=C/c1ccccc1Cl)c1ccc(O)cc1`, 43.6% (inactive).
Still for that read-out and setting: under `CN1CCN(Cc2ccc(NC(=O)c3[nH]ncc3Nc3ccnc4ccnn34)cc2)CC1` stands 71.1% (inactive).
`Cc1cc(C(C)(C)c2cc(C)c(O)c(CN(C)C)c2)cc(CN(C)C)c1O`: the growth is 59.4% (inactive).
On the same count and under the same terms, under `N#Cc1c(N)[nH]c(S)c1C#N` stands 88.2% (inactive).

The subject of another assay is TK-10 renal. Described as above. Particulars: 10 µM unless noted.
`c1cnc2ccc3ncccc3c2c1`: the growth is 127% (inactive).
Same read-out and setting: as for `CCCCCCCCCCSc1ncnc2nc[nH]c12`, the figure is 82% (inactive).
Same read-out and setting: as for `Clc1ccc2c(Nc3ccc4oc(NCCN5CCCC5)nc4c3)ccnc2c1`, the figure is 103% (inactive); as for `CCN(CC)CCCNCCCNc1cc(OC)cc2cccnc12`, 112% (inactive).
Still for that read-out and setting: under `CCCCCCCCCCCCNc1ncnc2[nH]ncc12` stands 88.2% (inactive).
On to `CCCCCCCC/C=C/CCCCCCCC1=NC(C)(C)CN1CCO`, for which the growth is 59.5% (inactive).
Same read-out and setting: under `O=C(CN1CCCCC1)Sc1nnc2sc3ccccc3n12` stands 122% (inactive); under `c1cncc(CNc2ccccc2-c2nnc(Nc3ccc4c(c3)OCO4)o2)c1`, 50% (inactive); under `CC(=O)NC1(C(=O)O)CCCC1`, 117% (inactive).
On the same count and under the same terms, under `CCCCCCCCCCCCCCCCN=C(CC(=O)O)C(=O)O` stands 83.9% (inactive).
Same read-out and setting: under `c1ccc(N2CCN(c3nncc4ccccc34)CC2)nc1` stands 105% (inactive); under `O=c1[nH]c(Cl)nc2c1cnn2-c1ccccc1`, 102% (inactive).
With `ClC1=C(Cl)C(Cl)=C(Cl)C1=C/C=C/c1ccccc1`, the growth is -5.53% (active).
Still for that read-out and setting: as for `CN(CC(=O)N(Cc1ccc(C2CCCCC2)cc1)c1ccc(C(=O)O)cc1)S(=O)(=O)c1c(F)c(F)c(F)c(F)c1F`, the figure is 102% (inactive).
The same measure, in the same setting: as for `COc1ccc(C2CC(c3cccc(Nc4ccnc5cc(Cl)ccc45)c3)=NN2C=O)cc1` (centres undefined), the figure is 41.5% (inactive); as for `CCCCCCCCCCCCCCCCCC1=NC(C)(C)CN1CCO`, -33.8% (active).
In the case of `COc1ccc(CCN2CCCN3C2=Nc2ccccc2S3(=O)=O)cc1`, the growth is 61.1% (inactive).
Consider `CCOC(=O)c1cc(-c2cccnc2)nc2c(Cl)cc(Cl)cc12`, for which the growth was 75.7% (inactive).
Same read-out and setting: as for `CCC(C)(C)C(=O)O[C@H]1C[C@@H](C)C=C2C=C[C@H](C)[C@H](CC[C@@H]3C[C@@H](O)CC(=O)O3)[C@H]21`, the figure is 83.1% (inactive); as for `O=C1C(=O)c2ccc(Br)cc2-c2cc(Br)ccc21`, 114% (inactive).
On the same count and under the same terms, under `CCOC(=O)c1c(C)c(C(=O)OCC)n(C)c1C` stands 78.4% (inactive); under `COc1ncc(-c2ccc3nccc(C#CCN4CCN(S(C)(=O)=O)CC4)c3c2)cc1NS(=O)(=O)c1ccc(F)cc1F`, 12% (inactive); under `COc1ccc2c3c(c(OCCCN(C)C)nc2c1)-c1ccc(Cl)cc1C3=O`, 11.2% (inactive).
`CC1=CC(=O)C(C(C)=Nc2ccccc2Cl)C(=O)O1` (centres undefined): the growth was 126% (inactive).
Same read-out and setting: under `C=C(C[C@](O)(C(=O)/C=C/c1ccc(Cl)cc1)C(=O)OC)c1ccccc1` stands 64.6% (inactive); under `Nc1ccc(C2=Nc3cccc4cccc(c34)S2)cc1`, 88.3% (inactive); under `COc1cc(C2CC(c3ccc(C)cc3)=NN2C(C)=O)ccc1Oc1ccnc2cc(Cl)ccc12` (centres undefined), 11.1% (inactive).
Same read-out and setting: as for `CSc1ncc2ncn(C3OC(CO)C(O)C3O)c2n1` (centres undefined), the figure is 122% (inactive); as for `COc1ccc2nc3cc(Cl)ccc3c(Nc3cc(C(C)C)c(O)cc3C)c2c1`, 15.7% (inactive).
`O=C(Nc1ccc(Cl)cc1Cl)Nc1ccc(-c2cccnc2)cc1N1CCC(CO)CC1`: the growth was 52.8% (inactive).
On the same count and under the same terms, as for `COc1ccc2c(c1)C(=O)c1c-2c(OCCCN(C)C)nc2cc(Br)ccc12`, the figure is 76.7% (inactive); as for `CC(O)c1nc2c(c(=O)n(C)c(=O)n2C)n1C` (centres undefined), 113% (inactive).
Turning to `COc1cc(Oc2cc(-c3cccnc3)ccc2NC(=O)Nc2ccc(F)cc2F)cc(OC)c1OC`, the growth was 116% (inactive).
The same measure, in the same setting: as for `O=C(/C=C/c1ccccc1Cl)c1ccc(O)cc1`, the figure is 78.6% (inactive); as for `CN1CCN(Cc2ccc(NC(=O)c3[nH]ncc3Nc3ccnc4ccnn34)cc2)CC1`, 103% (inactive).
On the same count and under the same terms, under `Cc1cc(C(C)(C)c2cc(C)c(O)c(CN(C)C)c2)cc(CN(C)C)c1O` stands 94.2% (inactive).
On the same count and under the same terms, as for `N#Cc1c(N)[nH]c(S)c1C#N`, the figure is 111% (inactive).
